Screens as filed in PubChem.
Pf growth 96h – P. falciparum growth inhibition at 96 hour, primary screen for plastid delayed-death inhibitors; 320,000 compounds, 6.9% hits; Potency, µM (titrated, usually from 28.7 µM), for inactives: at the top dose activity change, negative = inhibition, usual class: inhibitors; P. falciparum luciferase reporter growth, 96 h; AID 504834; note: % is set by controls: 0 for no effect and ±100 for the full control effect
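Infected RBCs, 2% Hct / 0.05% parasitemia final; luciferase-reporter P. falciparum; cpd 96 h, 37 C, 5% CO2; luciferase detection reagent; luminescence.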
SARS PLP yeast – SARS-CoV PLP inhibition in yeast; S. cerevisiae expressing SARS-CoV PLpro, growth rescue; Potency, µM (titrated, usually from 32.9 µM), for inactives: at the highest dose activity, positive = growth rescue, most hits filed as activators; 330,000 compounds, 0.19% hits; AID 485353; calls by dose curve; note: 0% is about no effect; nearly all actives have a fitted effect of over 55% in size
AmpC inh no detg – AmpC beta-lactamase inhibition without detergent. Potency, µM (series often up to 57.1 µM), without a hit: at the top dose activity change, negative = inhibition, actives largely listed as inhibitors. AID 485341. 330,000 compounds, 0.52% hits. AmpC nitrocefin hydrolysis, absorbance 480 nm, 0.0001% Triton. P00811;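 note: plate controls were no compound for no effect and no enzyme for full effect; nearly all actives have a fitted effect of over 20% in size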
Target sequence (P00811 whole entry, looked up): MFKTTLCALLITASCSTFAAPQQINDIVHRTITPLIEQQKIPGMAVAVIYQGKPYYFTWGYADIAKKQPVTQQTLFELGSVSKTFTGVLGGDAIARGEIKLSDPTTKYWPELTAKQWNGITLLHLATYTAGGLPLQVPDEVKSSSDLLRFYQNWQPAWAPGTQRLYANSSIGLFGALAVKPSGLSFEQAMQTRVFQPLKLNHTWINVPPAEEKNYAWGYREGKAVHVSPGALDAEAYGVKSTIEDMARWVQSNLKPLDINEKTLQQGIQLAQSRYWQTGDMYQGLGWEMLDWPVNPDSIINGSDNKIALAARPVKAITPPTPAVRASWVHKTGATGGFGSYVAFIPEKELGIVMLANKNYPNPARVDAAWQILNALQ
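AmpC (5.3 nM in the dispensed reagent) in 20 mM phosphate pH 7.0 with 0.01% (detergent screen) or 0.0001% Triton X-100 was preincubated with compounds for 15 min at room temperature. Nitrocefin was then added from an 800 uM solution, and hydrolysis was followed at 480 nm.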
Pf growth 48h – inhibits P. falciparum growth in the first generation, 48 h | P. falciparum luciferase growth in erythrocytes, 48 h | Potency, µM (top dose mostly 28.7 µM), without a hit: at the top dose activity change, negative = inhibition, actives largely listed as inhibitors | 310,000 compounds, 5.9% hits; note: % is set by controls: 0 for no effect and ±100 for the full control effect
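Luminescence readout; reporter = integrated firefly luciferase in P. falciparum. RBC culture at 2% hematocrit, 0.1% parasitemia final, 37 C/5% CO2; decreased signal taken as growth inhibition.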
AmpC detergent – blocks E. coli AmpC beta-lactamase in detergent assay; P00811; AmpC hydrolysis of nitrocefin, absorbance 480 nm, 0.01% Triton; Potency, µM (doses to about 114 µM), for the others: at the highest dose activity change, negative = inhibition, actives largely listed as inhibitors; 370,000 compounds, 0.041% hits; AID 485294;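 note: 0% = no-compound wells and -100% = no-enzyme wells; nearly all actives have a fitted effect of over 25% in size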
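AmpC (5.3 nM in the dispensed reagent) in 20 mM phosphate pH 7.0 with 0.01% (detergent screen) or 0.0001% Triton X-100 was preincubated with compounds for 15 min at room temperature. Nitrocefin was then added from an 800 uM solution, and hydrolysis was followed at 480 nm.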
Sm TGR block – S. mansoni TGR enzyme inhibition. Q962Y6. AID 485364. Potency, µM (series often up to 114 µM), for the others: at the highest dose activity change, negative = inhibition, usual class: inhibitors. purified TGR, DTNB reduction, TNB absorbance 405 nm. 360,000 compounds, 3% hits; note: % is set by controls: 0 for no effect and ±100 for the full control effect; nearly all actives have a fitted effect of over 60% in size
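First, TGR (20 nM dispensed) and NADPH were mixed with compound. Second, a 15 min room-temperature incubation followed. Third, further NADPH and then DTNB were added to start the reaction. Finally, TNB absorbance was monitored kinetically.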
Numbers without * were called inactive; [ ] = another dose, or the depositor's remark. Most compounds without a hit are left out; they make up all but 12% or so of the library. Unless noted, calls come from the whole dose curve; as a rule, active = well fitted curve in the direction sought with a large enough effect; inconclusive = small, poorly fitted or top-dose-only effect, or another doubt; inactive = no such curve, though single readings can be large; an effect the other way counts as inactive or inconclusive. Potency is the fitted concentration of half-maximal effect.

Cc1cccc(Cn2c(SCc3ccc(C(=O)N4CCCCCC4)cc3)nc3ccncc32)c1 was read as AmpC detergent -13% and Sm TGR block -10%.
For COc1cccc(N/C(SCc2cccc([N+](=O)[O-])c2)=C(/C#N)C(=O)NCc2cccs2)c1 the results were Pf growth 96h inconclusive, SARS PLP yeast 4%, AmpC inh no detg -44%, Pf growth 48h 10µM*, AmpC detergent -15% and Sm TGR block 0%.
For O=C(N/N=C/C=C\c1ccccc1[N+](=O)[O-])c1cc(-c2ccc3ccccc3c2)n[nH]1 the results were Pf growth 96h 15%, SARS PLP yeast 5%, AmpC inh no detg 10µM*, Pf growth 48h -61%, AmpC detergent -9% and Sm TGR block -25%.
O=C(O)c1ccccc1C(=O)c1ccc(N2CCCC2)c([N+](=O)[O-])c1 was read as Pf growth 96h 12µM*, SARS PLP yeast -1%, AmpC inh no detg -31%, Pf growth 48h -6%[1.15 µM], AmpC detergent 1% and Sm TGR block -1%.
`CCOc1ccc(NC(=O)CSc2nc3ccccc3nc2N2CC(C)OC(C)C2)cc1` (stereo unspecified) gave Pf growth 96h 9.3µM*, SARS PLP yeast 4%, AmpC inh no detg -16%, Pf growth 48h inconclusive, AmpC detergent -9% and Sm TGR block 0%.
`O=C(Nc1ccc(Br)cc1)C1CCN(S(=O)(=O)c2cccc3nsnc23)CC1` gave AmpC detergent -6% and Sm TGR block -6%.
Screening CCOC(=O)c1noc2ncnc(Nc3ccc(C)c(F)c3)c12 returned AmpC detergent 21% and Sm TGR block 6%.
Screening COC(=O)c1cc(NC(=O)c2cc3sccc3n2Cc2ccc(Cl)cc2)cc(C(=O)OC)c1 returned AmpC detergent 19% and Sm TGR block 8%.
Screening CCN(CC)CCCNC(=O)c1nn(-c2ccc(OC)c(Cl)c2)c(=O)c2c1c1ccccc1n2C returned AmpC detergent 0% and Sm TGR block 9%.
For N#CC1=C2N=C(N)c3c(sc4c3CCCCC4)N2C2=C(C(=O)CCC2)C1c1ccccc1 (stereo unspecified) the results were Pf growth 96h 4.7µM*, SARS PLP yeast 1%, AmpC inh no detg -24%, Pf growth 48h 2.9µM*, AmpC detergent 5% and Sm TGR block -33%.
CCCN(CCC)CCNC(=O)C1CC(=O)N(c2ccc(OC)cc2)C1c1ccc(OC)cc1 (stereo unspecified) was read as Pf growth 96h 1.7µM*, SARS PLP yeast 5%, AmpC inh no detg 70%, Pf growth 48h inconclusive, AmpC detergent -15% and Sm TGR block -1%.
Cc1ccc(Cn2nnc3c(=O)n(Cc4cc(C)ccc4C)cnc32)cc1 was read as Pf growth 96h 1.5µM*, SARS PLP yeast -22%, AmpC inh no detg -15%, Pf growth 48h inconclusive, AmpC detergent 0% and Sm TGR block -2%.
Screening O=C1NC(=O)N(CCc2ccc(F)cc2)C(=O)/C1=C/c1ccco1 returned Pf growth 96h -13%, SARS PLP yeast 6%, AmpC inh no detg 18µM*, Pf growth 48h 16%, AmpC detergent inconclusive and Sm TGR block inconclusive.
CCOc1ccc(S(=O)(=O)N2CCCCC2)c2ccccc12 was read as Pf growth 96h inconclusive, SARS PLP yeast -40%, AmpC inh no detg -23%, Pf growth 48h -11%, AmpC detergent -1% and Sm TGR block 8%.
`COc1cc(NC(=O)c2cc(C(C)C)on2)c(OC)cc1Cl` gave Pf growth 96h -11%, SARS PLP yeast -19%, AmpC inh no detg 49%, Pf growth 48h 13µM*, AmpC detergent -8% and Sm TGR block 8%.
`CCCN(CCC)Cc1c(C(=O)N/N=C/CCc2ccccc2)nnn1-c1nonc1N` gave Pf growth 96h 9.3µM*, SARS PLP yeast -14%, AmpC inh no detg 44%, Pf growth 48h -2%, AmpC detergent -8% and Sm TGR block 5%.
Screening CCC(C)Sc1cc(-c2nc3ccc(Cl)cn3c2NC2CCCCC2)ccc1OC (stereo unspecified) returned SARS PLP yeast 10% and AmpC inh no detg -7%.
`CCCS(=O)(=O)c1c(S(=O)(=O)CCC)c2cc(CC)ccn2c1C(=O)OC` gave Pf growth 96h -19%, SARS PLP yeast -8%, AmpC inh no detg 118%, Pf growth 48h inconclusive, AmpC detergent -13% and Sm TGR block 3%.
`CCOc1cccc(CNCCc2c(C)[nH]c3ccc(OC(F)(F)F)cc23)c1O` gave Pf growth 96h inconclusive, SARS PLP yeast -1%, AmpC inh no detg 87%, Pf growth 48h 1.9µM*, AmpC detergent 4% and Sm TGR block 0%.
COc1ccc(Nc2ccc3c(c2)=NC2(CCCCC2)[N+]=3[O-])cc1 was read as Pf growth 96h inconclusive, SARS PLP yeast -23%, AmpC inh no detg -14%, Pf growth 48h 12µM*, AmpC detergent 3% and Sm TGR block -22%.
`COC(=O)C1=C(c2ccccc2)c2ccccc2S(=O)(=O)N1CC(=O)Nc1ccc(OC)cc1OC` gave AmpC detergent 14% and Sm TGR block 1%.
CCN(CCn1cccn1)Cc1c(C(=O)N2CCCCCCC2)nc2ccc(Cl)cn12 was read as Pf growth 96h inconclusive, SARS PLP yeast 0%, AmpC inh no detg 218%, Pf growth 48h inconclusive and AmpC detergent 6%.
Screening CCCCOc1ncnc2c1[nH]c1ccccc12 returned Pf growth 96h 0%, SARS PLP yeast -25%, AmpC inh no detg -25%, Pf growth 48h inconclusive, AmpC detergent inconclusive and Sm TGR block 3%.
Screening COc1ccc(NC(=O)c2cccc3c(Br)cccc23)cc1 returned Pf growth 96h 208%, SARS PLP yeast -6%, AmpC inh no detg -18%, Pf growth 48h 9%, AmpC detergent -3% and Sm TGR block -2%.
